# Hits are enriched below; roughly 3.9% of the tested compounds scored in any of these assays.
# BoNT-F LC inh – inhibitors of Botulinum neurotoxin F light chain protease | Multiplex microsphere protease cleavage assay, flow cytometry | inhibition, % at 10 µM | actives 0.22% (n = 360,000); in the data active means inhibition above about 35%, passing the limit was not always enough; inconclusive means no clear call, values can overlap the other calls; further: plate controls were buffer without enzyme for full effect and enzyme alone for no effect
# CCHF vOTU inh – blocks the CCHF virus ovarian tumor domain protease; inhibition, % at 11.5 µM; actives 0.55% (n = 370,000); CCHFV vOTU protease, Pep-AMC fluorescence; AID 651958; in the data active means inhibition above about 30%; further: 0% = vehicle wells with enzyme and 100% = no enzyme wells
# Bead autofluor – counter-screen for toxin protease inhibitors: compound fluorescence. actives 3.1% (n = 360,000). compound autofluorescence counterscreen, microsphere flow cytometry; active compounds read high. AID 624483. fluorescence intensity (no concentration beside the values); in the data active means fluorescence intensity above about 16000; inconclusive means no clear call, values can overlap the other calls
# Anthrax LF inh2 – anthrax lethal factor protease inhibition; actives 0.12% (n = 360,000); multiplex microsphere protease cleavage assay, LF; inhibition, % at 10 µM; AID 588501; further: plate controls were buffer without enzyme for full effect and enzyme alone for no effect
# Target sequence (P15917 whole entry, looked up): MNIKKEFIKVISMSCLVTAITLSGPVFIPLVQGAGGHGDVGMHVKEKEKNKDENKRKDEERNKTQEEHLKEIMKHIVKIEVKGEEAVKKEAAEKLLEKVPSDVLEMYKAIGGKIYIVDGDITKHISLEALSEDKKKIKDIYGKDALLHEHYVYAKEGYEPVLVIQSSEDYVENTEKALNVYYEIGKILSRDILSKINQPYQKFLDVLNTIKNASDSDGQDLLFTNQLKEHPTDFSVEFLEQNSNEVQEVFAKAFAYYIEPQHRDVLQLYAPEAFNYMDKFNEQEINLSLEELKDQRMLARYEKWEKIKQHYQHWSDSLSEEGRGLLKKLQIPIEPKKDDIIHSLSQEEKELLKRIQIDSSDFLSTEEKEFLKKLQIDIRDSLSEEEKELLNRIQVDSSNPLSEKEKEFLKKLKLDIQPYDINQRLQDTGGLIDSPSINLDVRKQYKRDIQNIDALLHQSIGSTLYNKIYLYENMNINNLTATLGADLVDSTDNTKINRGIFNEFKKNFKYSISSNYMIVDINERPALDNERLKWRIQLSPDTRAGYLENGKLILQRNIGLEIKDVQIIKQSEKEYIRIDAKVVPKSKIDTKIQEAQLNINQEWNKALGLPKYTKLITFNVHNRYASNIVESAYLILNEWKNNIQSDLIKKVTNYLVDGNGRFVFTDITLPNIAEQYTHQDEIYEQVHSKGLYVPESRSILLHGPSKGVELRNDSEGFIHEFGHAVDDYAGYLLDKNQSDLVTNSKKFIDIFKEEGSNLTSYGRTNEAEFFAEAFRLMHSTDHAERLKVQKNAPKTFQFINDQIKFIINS
# SARS 3CLpro inh-1 – SARS-CoV 3CLpro protease inhibition | P0C6X7 | recombinant SARS-CoV 3CLpro, quenched FRET peptide cleavage | actives 0.14% (n = 290,000) | inhibition, % at 6 µM; in the data active means inhibition above about 12%
# BoNT-A LC inh2 – blocks Botulinum neurotoxin A light chain protease. multiplex microsphere protease substrate cleavage, flow cytometry. inhibition, % at 10 µM. actives 0.17% (n = 360,000); further: plate controls were buffer without enzyme for full effect and enzyme alone for no effect
# SARS 3CLpro inh-2 – confirmation of SARS coronavirus 3C-like protease inhibitors; shares compounds with SARS 3CLpro inh-1; QFRET protease activity assay, 3CLpro; inhibition, % at 6 µM; actives 36% (n = 380); in the data active means inhibition above about 13%
# Starred values were filed as active, the others as inactive; ? = inconclusive; · = no result shown. Unless noted, no stated cut-off is given here; in the data, active means inhibition above about 30%; inconclusive means no clear call, values can overlap the other calls; inactive means below that.
SMILES,BoNT-F LC inh,CCHF vOTU inh,Bead autofluor,Anthrax LF inh2,SARS 3CLpro inh-1,BoNT-A LC inh2,SARS 3CLpro inh-2
CCC(C)(C)n1nnnc1C(c1ccncc1)N1CCN(c2cccc(OC)c2)CC1 (centres undefined),-10,-2,8675,-4,-4,?,·
Cn1cccc1Cc1nnc(SCC(=O)NCc2ccccc2Cl)n1-c1ccc(F)cc1,-4,-7,4738,0,4,-1,·
O=C1Cc2ccccc2C(=O)N1c1ccccc1,-4,19,5335,-8,1,1,·
Cc1ccc(C(=O)c2c3ccccc3[n+]([O-])n2CCC(N)=O)cc1,0,0,3096,2,33*,1,36*
Cc1ccc(C2=NN(C(=O)CCl)C(c3ccco3)C2)o1 (centres undefined),-3,12,3688,1,47*,-1,61*
Cc1cc(N2CCN(C(c3ccccc3)c3ccccc3)CC2)n2ncnc2n1,0,3,3541,1,3,0,·
O=C(O)/C(=C\c1cccc(OCc2ccccc2)c1)c1ccc(F)cc1,8,19,5319,-2,16*,1,6
O=S(=O)(c1cccc(NC(=S)N2CCN(c3ccccc3F)CC2)c1)C(F)F,-2,4,2606,-3,3,0,·
CCCCCCCCN1C(=O)[C@@H](CC(=O)NCCCCc2ccccc2)C[C@@]2(C(=O)OC)C1=C[C@H](C1CCCC1)O[C@@H]2C,·,-1,·,·,·,·,·
CCOC(=O)c1cc(-c2ccccc2)sc1N,-4,9,3108,-3,59*,0,33*
O=C1NC(=O)N(c2ccccc2F)C(=O)/C1=C/c1cn(CC(=O)N2CCOCC2)c2ccccc12,·,14,·,·,18*,·,18*
Cc1c(C(=O)N(C)C)c2cc(Cl)ccc2n1O,-1,8,1995,0,-1,0,·
CC(C)C[C@@H]1COc2cc(Br)ccc2S(=O)(=O)N1Cc1cn(CCC2OCCO2)nn1,·,-5,·,·,·,·,·
COc1ccc(CC(=O)NC(C)c2nnc(SCCOc3ccc(OC)cc3)n2C)cc1 (centres undefined),2,-7,16217*,4,18*,0,-4
Cc1ccc(NC(=O)CN(C)C(=O)c2cccnc2Nc2cccc(C(F)(F)F)c2)cc1,1,12,5534,-8,13*,-1,12
Cn1c(-c2ccccc2)cnc1NCc1ccc(F)cc1,?,7,4574,-1,-5,-7,·
O=C(Nc1ccccc1N1CCN(C(=O)c2ccc(Cl)cc2)CC1)c1cccc([N+](=O)[O-])c1,0,-7,6147,-2,14*,-1,-1
N#Cc1cccc(NC(=O)OC2CC3CC2[C@H]2CCCCN2C3)c1 (some centres undefined),·,10,·,·,·,·,·
Cc1cccc(NC(=S)NN2CCOCC2)c1C,-7,15,2925,0,13*,0,0
Cc1ccc(C(=O)n2cnc3ccccc32)cc1C,-14,-12,3692,4,19*,3,26*
COc1cc(OC)c(C2=Nc3ccc(Br)cc3C(c3ccccc3)N2CC(=O)NN)cc1OC (centres undefined),1,10,4602,0,12*,0,0
Cc1ccc(OCC(=O)N/N=C/c2ccc([N+](=O)[O-])o2)cc1,-2,16,4189,-18,13*,-1,-6
Cc1cc(C)nc(N2CCCC(C(=O)NCc3ccccc3)C2)n1 (centres undefined),6,-12,8973,-1,-5,2,·
CCOC(=O)c1c(N)sc(C(O)(C(F)(F)F)C(F)(F)F)c1-c1ccccc1,11,-7,3502,-6,12*,-1,10
CC(C)C(=O)N1CC[C@H]2[C@H](CCCN2Cc2cc(F)cc(F)c2)C1,·,-12,·,·,·,·,·
SMILES,BoNT-F LC inh,CCHF vOTU inh,Bead autofluor,Anthrax LF inh2,SARS 3CLpro inh-1,BoNT-A LC inh2,SARS 3CLpro inh-2
Cn1c(=O)n(CCc2ccccc2)c(=O)c2c1nc1n2CCCN1Cc1ccccc1,-1,3,4320,-2,2,1,·
COc1ccc(C(=O)n2c(SC)nc3cc4c(cc32)OCCO4)cc1,12,9,10562,-3,12*,2,92*
COc1ccc(NC(=O)CC2C(=O)NCCN2C(=O)Nc2ccc(C(F)(F)F)cc2)cc1 (centres undefined),-7,10,5160,-2,13*,1,4
Cc1c(-c2ccccc2)[n+](=O)c2c(n1[O-])CCC2,-44,0,3832,-3,3,-2,·
CCOC(=O)C1CCN(C(=O)c2ccc3c(c2)NC(=O)/C(=C\c2cccc(C)c2)S3)CC1,3,10,4375,-2,13*,-1,1
Cc1ccccc1N1C(=O)C2ON(c3ccccc3)C(c3cccnc3)C2C1=O (centres undefined),-5,-1,5262,1,2,0,·
NC(=O)c1c(NC(=O)CCCC(=O)O)sc2c1CCCCCC2,2,15,2094,-2,1,0,·
O=S(=O)(CC1NCc2ccccc21)NC1CCCC1 (centres undefined),·,5,·,·,·,·,·
Cc1c(NC(=O)C2CCCN(S(=O)(=O)c3ccc(Cl)s3)C2)c(=O)n(-c2ccccc2)n1C (centres undefined),·,2,·,·,·,·,·
Cc1ccc(CN2CCCCC(NC(=O)C(C)(C)C)C2=O)cc1 (centres undefined),·,-5,·,·,·,·,·
COc1ccc(C2C(O)C(c3c[nH]c4ccccc34)=NN2C(=O)CCl)cc1 (centres undefined),-2,-19,4976,-4,61*,-2,78*
CCCCCOc1ccc(NC(=O)C2OC3OC(C)(C)OC3C3OC(C)(C)OC23)cc1 (centres undefined),-3,-9,2407,-2,2,0,·
O=C(Nc1ccc(OCC(F)(F)C(F)F)c(C(F)(F)F)c1)c1ccccc1O,-18,19,3550,-6,13*,-1,15*
Cc1ccc(-n2c(SCC(=O)Nc3ccc(S(=O)(=O)Nc4cc(C)nc(C)n4)cc3)nnc2-c2ccc(C(C)(C)C)cc2)cc1,·,11,·,·,·,·,·
Cc1ccc(-c2nn(-c3ccccc3)cc2NC(=O)CCl)cc1,11,9,4076,-7,14*,1,13*
C/C(Cn1nnc([N+](=O)[O-])n1)=N\NC(=O)c1ccc(Cl)c(Cl)c1,-16,-11,13431,-8,14*,-3,0
O=C(CCn1nnc2ccccc21)Nc1nnc(Cc2ccc(F)cc2)s1,-4,14,7478,?,2,?,·
O=C(Nn1cnc2ccccc2c1=O)c1ccc(Br)cc1,-12,-14,3206,-16,14*,-2,8
O=C1C(C2=NC(c3ccccn3)C3C(=O)N(c4ccccc4)C(=O)C23)=C(O)c2ccccc21 (centres undefined),-7,16,4894,1,80*,-1,3
CCCCS(=O)(=O)N1CCN(C(=O)C(=O)c2cccc(C(F)(F)F)c2)CC1,·,6,·,·,·,·,·
O=C(c1ccccc1)N1CCCC(C(=O)N2CCc3ccccc3C2)C1 (centres undefined),-16,-4,5418,3,3,0,·

# Source: PubChem (several laboratories)
